Several values for one entry are separate records, joined by “and”; a condition that tells them apart may be missing. Equal values may be shown once. Among all 16,000 compounds or so, about 2,600 (16%) were called active. About 20% were inconclusive and are not listed. A selection follows. Values without a mark were called inactive. Calls follow the shape of the dose curve; as a rule, active = well fitted curve in the direction sought with a large enough effect; inconclusive = small, poorly fitted or top-dose-only effect, or effect the other way; inactive = no such curve, though single readings can be large or run the other way.
biological target: Cytochrome P450 2D6 (Homo sapiens) (UniProt P10635); test: Cytochrome panel assay with activity outcomes; settings: recombinant CYP, pro-luciferin dealkylation, luminescence, p450-cyp2d6; series mostly up to 57.1 µM
% is scaled to controls: 0 for no effect and ±100 for the full control effect.

Chain of Cytochrome P450 2D6 (Homo sapiens) (P10635 whole entry, looked up): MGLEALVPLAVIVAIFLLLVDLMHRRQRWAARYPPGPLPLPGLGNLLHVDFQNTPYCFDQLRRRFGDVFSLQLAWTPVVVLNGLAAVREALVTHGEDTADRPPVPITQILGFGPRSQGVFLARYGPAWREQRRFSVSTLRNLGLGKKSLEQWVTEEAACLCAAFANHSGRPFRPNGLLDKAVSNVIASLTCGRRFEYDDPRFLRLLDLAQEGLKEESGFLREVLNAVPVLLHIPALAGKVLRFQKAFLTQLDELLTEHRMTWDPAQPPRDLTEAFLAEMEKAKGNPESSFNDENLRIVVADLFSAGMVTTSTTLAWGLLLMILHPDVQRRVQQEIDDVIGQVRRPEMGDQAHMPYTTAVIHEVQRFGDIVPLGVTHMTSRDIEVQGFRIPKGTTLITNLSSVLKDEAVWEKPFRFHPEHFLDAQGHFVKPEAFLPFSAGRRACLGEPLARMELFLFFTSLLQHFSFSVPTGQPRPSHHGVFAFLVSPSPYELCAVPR

| Structure (SMILES) | AC50 | activity, negative = inhibition |
| --- | --- | --- |
| CCCCCCCOC1(c2ccccc2)OC(=O)c2ccccc21 (stereo not given) | inactive | – |
| Cc1ccc(OCCCC(=O)NCc2ccco2)cc1 | inactive | – |
| CCCCC(=O)NC(=S)Nc1cccc(NC(=O)CC)c1 | inactive | – |
| O=C1C2=CC[C@H]3C(=O)N(c4cccc(Oc5ccccc5)c4)C(=O)[C@@H]3[C@@H]2[C@H](O)[C@@H]2O[C@H]12 | – | 1.91% [at 11.4 µM] |
| c1ccc2cc(Sc3ncnc4c3oc3ccccc34)ccc2c1 | inactive | – |
| CC(=O)OC[C@H]1O[C@@H](O/N=C(\C)CCN2CCCCc3nc(C)c(C)cc32)[C@H](OC(C)=O)[C@@H](OC(C)=O)[C@H]1OC(C)=O | 3.98 µM (active) | – |
| C[C@@H](Cc1ccccc1)Nc1ncnc2c1ncn2[C@@H]1O[C@@H](CO)[C@H](O)[C@@H]1O | inactive | – |
| O=C(/C=C/c1cc2c(cc1Br)OCO2)NCc1ccc(Cl)cc1 | inactive | – |
| CCOc1ccc(NC(=O)C(=O)NCC2CCCN2CC)cc1 (stereo not given) | inactive | – |
| NC(=O)NC(=O)Nc1ccccc1Cl | inactive | – |
| CCn1c(SCC(=O)Nc2ccccc2C(=O)OC)nnc1-c1ccc(N)cc1 | inactive | – |
| COc1ccc(CC(=O)N2CCN(c3ccc(C4=NNC(=O)CC4C)cc3)CC2)cc1 (stereo not given) | inactive | – |
| Cc1cc(OC(=O)c2cc(F)c(F)cc2Cl)nc(C)n1 | inactive | – |
| COc1cccc(C(=O)NCCN2CCOCC2)c1 | inactive | – |
| Cc1cnc(CNc2ncncc2-c2ccc(C(=O)N(C)C)cc2)cn1 | inactive | – |
| CC(C)C[C@H]1C(=O)N2CCC[C@@H]2[C@]2(O)O[C@](NC(=O)[C@H]3C=C4c5cccc6[nH]c(Br)c(c56)C[C@H]4N(C)C3)(C(C)C)C(=O)N12 | inactive | – |
| CC[C@@]12CCCN3CCc4c(n(c5ccccc45)C(=O)C1)[C@H]32 | 20 nM (active) and 251 nM (active) | – |
| O=c1ccc2cc(O)c(O)cc2o1 | – | -4.53% [at 25.6 µM] |
| N[C@@H](Cc1c[nH]c2ccccc12)C(=O)O | inactive | – |
| COc1ccc(CCNC[C@H](O)c2ccc(O)cc2)cc1OC | inactive | – |
| Cc1cc2ccccc2n1CCNC(=O)C1CCCC1 | 12.6 µM (active) | – |
| CCCCC1=NN2C(=N)CC(=O)N=C2S1 | inactive | – |
| CCOC(=O)Cc1csc(NC(=O)c2ccc(Cl)nc2)n1 | inactive | – |
| CSc1nnc(-c2ccc(Cl)cc2Cl)o1 | inactive | – |
| C=C(CC)C(=O)c1ccc(OCC(=O)O)c(Cl)c1Cl | inactive | – |
| CCNc1ncc2nc(-c3cn(C)c4ccccc34)c(=O)n(CCC#N)c2n1 | 3.98 µM (active) | – |
| CC(=O)N1CCN(c2nc(C)nc3sc4c(c23)CCC(C)C4)CC1 (stereo not given) | inactive | – |

| Structure (SMILES) | AC50 | activity, negative = inhibition |
| --- | --- | --- |
| OCCNc1nc2ccccc2[nH]1 | inactive | – |
| COC(=O)c1cc(OC)c(OC)cc1NC(=O)CSc1ccc(C)cc1 | inactive | – |
| CS(=O)(=O)Nc1c(O)ccc2c1CCC[C@H]2C1=NCCN1 | inactive | – |
| CC(=O)NC(NC(C)=O)c1ccc(Br)cc1 | inactive | – |
| COc1ccc(NC(=O)CN(C)S(=O)(=O)c2ccc(Cl)cc2)c([N+](=O)[O-])c1 | inactive | – |
| COc1ccc(CCNc2nc(-c3cccnc3)cs2)cc1OC | 7.08 µM (active) | – |
| CCOC(=O)C1=C(N)Oc2ccc(Br)cc2[C@@H]1[C@@H](C#N)C(=O)OCC | inactive | – |
| Cc1cc(N)n(-c2ccc3ccccc3c2)n1 | inactive | – |
| CC(C)CN1CC[C@@]2(CCCN(C(=O)c3cc(C(F)(F)F)cc(C(F)(F)F)c3)C2)C1 | inactive | – |
| CC1(C)O[C@@H]2C[C@H]3[C@H]4C[C@H](F)C5=CC(=O)CC[C@]5(C)[C@@H]4[C@H](O)C[C@]3(C)[C@]2(C(=O)CO)O1 | inactive | – |
| CC1=CC2=NC(=O)CC(C)(C(=O)N(CC(=O)NC(C)(C)C)Cc3cccs3)N2C=C1 (stereo not given) | inactive | – |
| Clc1ccc(/C=N/c2c(-c3ccc(Cl)cc3)nc3n2CCS3)cc1 | inactive | – |
| O=C(NCC1CCCO1)c1ccc(CS(=O)(=O)Cc2ccc(F)cc2)o1 (stereo not given) | inactive | – |
| CCCC[C@@H]1C[C@H]1C(NC(=O)Cc1ccccc1)c1ccc(-c2ccccc2)cc1 (stereo not given in full) | inactive | – |
| Cc1noc(C)c1C(=O)N1CCC2(CCCN(C(c3ccccc3)c3ccccc3)C2)CC1 | 2 µM (active) | – |
| COC(=O)[C@@H]1CC[C@H](C)[C@@H](c2ccc(C)cc2)N1C(=O)c1ccc(/C=N\OC[C@@H](O)COCc2ccco2)cc1 | – | -0.0575% [at 11.4 µM] |
| CC1=C(C(=O)NCCN2CCN(C)CC2)C2(CCC(C)CC2)OC1=O (stereo not given) | inactive | – |
| CCOc1cc(C)ccc1OCc1nnc(SCC(=O)c2cccc([N+](=O)[O-])c2)n1C | inactive | – |
| C[C@@]12CC[C@@H]3c4ccc(O)cc4CC[C@H]3[C@H]1CC[C@H]2O | inactive | – |
| CS(=O)(=O)N1CCC[C@@]2(CCN(c3ncccn3)C2)C1 | inactive | – |
| COc1ccccc1/C=C/C(=O)c1c2c(c(C)[nH]c1=O)CCCC2 | inactive | – |
| COc1ccc(Cc2nnc(NC(=O)c3cccc([N+](=O)[O-])c3C)s2)cc1 | inactive | – |
| Cn1cc(-c2nc3cnc(Oc4ccccc4)nc3n(CCC#N)c2=O)c2ccccc21 | inactive | – |
| Cc1ccc(-n2c(CCC(=O)O)ccc2-c2cccs2)cc1C | inactive | – |
| OC[C@@H]1O[C@@H](n2cnc3c(SCc4ccccc4)ncnc32)[C@@H](O)[C@H]1O | – | -0.968% [at 11.4 µM] |
| CC(=O)[C@H]1CC[C@@H]2[C@H]3CC=C4C[C@@H](O)CC[C@]4(C)[C@H]3CC[C@]12C | inactive | – |
| CSC(=NC#N)N1CCN(c2ccc(Cl)cc2)CC1 | 0.316 µM (active) | – |

| Structure (SMILES) | AC50 | activity, negative = inhibition |
| --- | --- | --- |
| COc1ccc(/C=C(\C#N)C(=O)NCC2CCCO2)cc1OC (stereo not given) | inactive | – |
| CN(C)Cc1ccccc1-c1nccc(NCc2cccs2)n1 | 1.58 µM (active) | – |
| CCCCN1C(=O)C(NC(=O)c2cccnc2)(C(F)(F)F)C2=C1CC(C)(C)CC2=O (stereo not given) | inactive | – |
| N#Cc1cccc(-c2nc3cnc(N4CCOCC4)nc3n(C[C@H]3CCCO3)c2=O)c1 | inactive | – |
| CC(NC(=O)CCSc1nc(-c2ccc3c(c2)OCO3)cc(C(F)(F)F)n1)c1ccccc1 (stereo not given) | 1 µM (active) | – |
| O[C@@H](c1cc(-c2ccc(Cl)cc2)nc2ccccc12)[C@@H]1CCCCN1 | 0.631 µM (active) | – |
| Cc1nc2cncnc2n(Cc2ccc(F)cc2)c1=O | inactive | – |
| COC(=O)C/C=C\[C@@H](C)[C@@H](/C=N\O[C@@H](C)CN1CCCc2nc(C)c(C)cc21)NS(=O)(=O)c1ccc(C)cc1 | 3.16 µM (active) | – |
| COC(=O)[C@@H]1C[C@H]1[C@@H](NC(=O)c1cc(C)on1)c1ccccc1 | inactive | – |
| C[C@@]1(C(NC(=O)c2cccs2)c2ccc(-c3ccccc3)cc2)C[C@H]1C1CCCCC1 (stereo not given in full) | inactive | – |
| NC(=O)OC[C@H](O)COc1ccc(Cl)cc1 | inactive | – |
| Cc1nn(C)c(Cl)c1S(=O)(=O)N[C@@H](c1ccccc1)[C@]1(C)C[C@H]1[C@@H](C)C(=O)Nc1ccc2ccccc2c1 | inactive | – |
| Cc1cc(CSc2ccccc2)ccc1NC(=O)COc1ccccc1 | inactive | – |
| COC(=O)[C@H]1C[C@@H]1[C@H](NC(=O)c1cc(C)on1)c1ccccc1 | inactive | – |
| Cc1cccc(-c2c3c(=O)n(C)c(=O)n(C)c3cn2C2CCCCC2)c1 | inactive | – |
| COc1ccc2c(Cl)c(C(=O)NCCCn3ccnc3)sc2c1Cl | 0.631 µM (active) | – |
| O=C(Oc1ccccc1)N1CCC2(CC1)CCN(c1ncccn1)CC2 | inactive | – |
| COc1ccccc1NC(=O)CN1CCN(c2ccccc2F)CC1 | inactive | – |
| CCOc1ccc(N2CC(C(=O)NCc3cccc(C)c3)CC2=O)cc1 (stereo not given) | inactive | – |
| CC(=O)NCCNc1ncnc2ccc(-c3ccc4c(c3)OCO4)cc12 | 10 µM (active) | – |
| COCCNC(=O)C1CC(c2cccc(OC)c2)=NO1 (stereo not given) | inactive | – |
| Cn1c(=O)c2[nH]c(CSCc3ccccc3)nc2n(C)c1=O | – | -20.6% [at 11.4 µM] |
| CCOC(=O)C1=C(CSc2nc3ccccc3s2)NC(=O)NC1c1cc(C)ccc1C (stereo not given) | inactive | – |
| CCC(CC)C(=O)Nc1ccc(C)c(O)c1 | 17.8 µM (active) | – |
| CC(C)=NO[C@@H](C)c1cn([C@H](CO)Cc2ccccc2)nn1 | – | 6.42% [at 11.4 µM] and -9.14% [at 11.4 µM] |
| COc1ccc2[nH]cc(CCNc3ncncc3-c3ccccc3Cl)c2c1 | 0.631 µM (active) | – |
| O=C(O)/C(=C\c1ccc(O)cc1)c1cccc2ccccc12 | – | -6.42% [at 11.4 µM] |

| Structure (SMILES) | AC50 | activity, negative = inhibition |
| --- | --- | --- |
| CC(C)Cc1ccc([C@H](C)C(=O)O)cc1 | inactive | – |
| O=C1CN(C(=O)c2ccc(Br)o2)C(c2ccc(F)cc2)c2cc(Cl)ccc2N1 (stereo not given) | inactive | – |
| O=C(O)C(=O)/C=C(\O)c1ccc(Br)cc1 | – | -0.0145% [at 11.4 µM] |
| Cc1ccc(Nc2ccc(-n3ccnc3)nn2)cc1C | 2.51 µM (active) | – |
| CC1CCCC(NC(=O)C2CCN(S(=O)(=O)N3CCOCC3)CC2)C1C (stereo not given) | inactive | – |
| CN(C)S(=O)(=O)Oc1ccsc1C(=O)Nc1ccc(Cl)cc1 | 22.4 µM (active) | – |
| COc1ccc(/C=N/NC(=O)C2CCN(c3ncc(C(F)(F)F)cc3Cl)CC2)cc1 | inactive | – |
| Cc1[nH]c2ccccc2c1CCNC(=O)c1ccc2c(c1[N+](=O)[O-])C(=O)c1ccccc1C2=O | 1.12 µM (active) | – |
| C/C(CC(=O)Nc1ccccn1)=N\NC(=O)C(=O)Nc1cccc(Cl)c1C | inactive | – |
| COCCn1c(=O)c(-c2cccs2)nc2cnc(N3CCNCC3)nc21 | inactive | – |
| CNC(=O)c1c(I)c(C(=O)NCC(=O)Nc2c(I)c(C(=O)O)c(I)c(C(=O)NCCO)c2I)c(I)c(N(C)C(C)=O)c1I | inactive | – |
| CCCC(=O)N1c2ccccc2C(N(C(C)=O)c2ccccc2)CC1C (stereo not given) | inactive | – |
| COc1ccc2[nH]cc(CCNc3ncnc4ccc(-c5cccnc5)cc34)c2c1 | 7.94 µM (active) | – |
| O=C(CC1(O)CCCCC1)OC1CCCC1 | – | -5.94% [at 11.4 µM] |
| CC(C)(C)NC(=O)COC(=O)c1cncc(Br)c1 | inactive | – |
| Cc1nc(S(=O)(=O)c2cccc(Cl)c2)nc2c1CCC2 | inactive | – |
| O=C(NCCCN1CCN(Cc2ccccc2)CC1)C1CCN(S(=O)(=O)N2CCCC2)CC1 | 3.98 µM (active) | – |
| C/C(=N\NC(=O)c1ccc(Br)cc1)c1ccccc1 | inactive | – |
| CCn1nc(C(=O)Nc2ccccc2C)c(Cl)c1Cl | inactive | – |
| C#CCSc1nc(Cc2ccc(Cl)cc2)nc2ccccc12 | inactive | – |
| COC(=O)C(NC(=O)c1ccccc1)=C1C=C(C)OC(C)=C1 | inactive | – |
| COc1cccc(Nc2ncc3nc(C)c(=O)n(CCc4ccccc4)c3n2)c1 | inactive | – |
| COCCN(C(=O)c1ccco1)c1nnc(-c2ccc(OC)cc2)s1 | inactive | – |
| O=C(O)Cc1sc(-c2ccc(Cl)cc2)nc1-c1ccccc1 | inactive | – |
